Screening data: PubChem, National Center for Advancing Translational Sciences (NCATS)
NPC1 promoter act = NPC1 promoter activation; 2.4% of 320,000 active; Potency, µM (titrated, usually from 9.22 µM), usual class: activators; AID 485313; Huh7 NPC1 promoter luciferase reporter, 24 h; note: nearly all actives have a fitted effect of over 60% in size
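Luminescence read-out of NPC1 promoter-driven luciferase in stably transfected Huh7 cells; compounds delivered in DMSO and left 24 h at 37C, 5% CO2, qHTS titration format.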
SMN2 splice up = enhancers of SMN2 splice variant expression. HEK293 SMN2-luciferase splicing reporter, luminescence, 30-36 h. Potency, µM (doses to about 46.1 µM), usual class: activators. 2.8% of 210,000 active; note: nearly all actives have a fitted effect of over 55% in size
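HEK293 cells carry an SMN2 […]–luciferase reporter in which exon 7 inclusion puts luciferase in frame. Cells were plated 10-12 h before compound addition, then incubated 30-36 h at 37C. ONE-Glo luminescence was read; sodium butyrate at 4.5 mM final served as control.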
Rab9 promoter act = activates the Rab9 promoter | Huh7 Rab9 promoter-luciferase reporter, luminescence, 24 h | AID 485297 | Potency, µM (series often up to 9.22 µM), actives largely listed as activators | 2.8% of 320,000 active; note: nearly all actives have a fitted effect of over 60% in size
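Rab9 promoter-driven luciferase in stably transfected Huh7 cells; 1500 cells/well rested 2 h, exposed to compound in DMSO for 24 h at 37 °C, 5% CO2. Luminescence read 10 min after adding luciferase reagent at ambient temperature.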
ELG1 genotox = induces genotoxicity in HEK293T cells with luciferase-tagged ELG1; Potency, µM (titrated, usually from 46 µM), most hits filed as activators; 1.3% of 330,000 active; HEK293T ELG1-luciferase reporter, luminescence, 16 h; note: nearly all actives have a fitted effect of over 60% in size
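Genotoxic stress is detected as increased luminescence from luciferase-tagged ELG1 in HEK293T cells, measured with ONE-Glo after a 16 hr treatment at 37 °C.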
FLuc modulator = inhibits or activates purified firefly luciferase, miR-21 counter-screen; 6.9% of 360,000 active; P08659; Potency, µM (titrated, usually from 57.5 µM), usual class: inhibitors; purified FLuc, Km substrates, luminescence inhibition; AID 588342; note: nearly all actives have a fitted effect of over 55% in size
Target sequence (P08659 whole entry, looked up): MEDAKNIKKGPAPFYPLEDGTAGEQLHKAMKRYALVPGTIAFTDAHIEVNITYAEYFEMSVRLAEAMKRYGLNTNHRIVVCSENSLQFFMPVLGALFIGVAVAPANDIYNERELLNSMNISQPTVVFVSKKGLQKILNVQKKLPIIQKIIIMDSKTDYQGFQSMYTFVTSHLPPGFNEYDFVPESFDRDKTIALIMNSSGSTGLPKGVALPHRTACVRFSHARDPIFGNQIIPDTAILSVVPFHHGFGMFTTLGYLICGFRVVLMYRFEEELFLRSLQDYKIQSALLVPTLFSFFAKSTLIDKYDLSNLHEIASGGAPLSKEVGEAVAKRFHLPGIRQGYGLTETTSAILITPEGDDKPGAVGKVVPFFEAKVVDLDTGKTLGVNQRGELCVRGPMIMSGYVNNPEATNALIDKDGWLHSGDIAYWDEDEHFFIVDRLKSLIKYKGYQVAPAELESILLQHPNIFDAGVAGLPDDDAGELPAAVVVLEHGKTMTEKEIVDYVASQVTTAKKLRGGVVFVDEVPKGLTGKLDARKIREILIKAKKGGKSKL
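Biochemical qHTS of compounds, final roughly 60 µM downward over six points, against 10 nM purified firefly luciferase using Km concentrations of substrates (10 uM D-luciferin, 10 uM ATP) in Tris acetate pH 7.5 buffer; luminescence output.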
KinaseGlo FLuc = counter-screen: inhibitors of Kinase-Glo firefly luciferase. Q27757. Kinase-Glo luciferase, ATP luminescence, 8 min. Potency, µM (highest dose often 38.3 µM), usual class: inhibitors. 0.28% of 200,000 active; note: nearly all actives have a fitted effect of over 60% in size
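Substrate mix (final 50 mM imidazole pH 7.2, 50 mM KCl, 7 mM MgCl2, 10 uM ATP, 0.01% Tween 20, 0.05% BSA) plus pin-tool compound, then Kinase-Glo detection mix; 8 min ambient, luminescence read.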
Large screens that a line does not name were inactive. A selection: hits, their analogues and other compounds. The true share with any hit is near 7.3%. Calls come from the whole dose curve; as a rule, active = well fitted curve in the direction sought with a large enough effect; inconclusive = small, poorly fitted or top-dose-only effect, or another doubt; inactive = no such curve, though single readings can be large; an effect the other way counts as inactive or inconclusive.

CCOc1ccccc1NC(=O)C(NCCc1ccc(OC)cc1)c1ccccc1 (centres undefined)	FLuc modulator 26.9µM (no result: SMN2 splice up, KinaseGlo FLuc)
O=C(CCCC(=O)OCC(=O)c1ccc(Cl)cc1Cl)Nc1cc(C(F)(F)F)ccc1Cl	FLuc modulator 3.79µM
Cc1cc(N=Nc2c(O)c3ccccc3[nH]c2=O)ccc1N=Nc1ccc(C(=O)N(C)C)cc1	NPC1 promoter act inconclusive, Rab9 promoter act inconclusive, FLuc modulator inconclusive (no result: SMN2 splice up, KinaseGlo FLuc)
Cc1cc2c(n1-c1ccc(C(=O)NCC(C)c3ccccc3)cc1)CCCC2 (centres undefined)	none (no result: NPC1 promoter act, SMN2 splice up, Rab9 promoter act, ELG1 genotox, KinaseGlo FLuc)
COc1ccc(C(=O)Nc2cccc(-c3cn4ccsc4n3)c2)cc1OC	FLuc modulator 3.38µM (no result: NPC1 promoter act, SMN2 splice up, Rab9 promoter act, ELG1 genotox, KinaseGlo FLuc)
CCCCOc1ncnc2c1[nH]c1ccc(OCC)cc12	none
CCOc1ccccc1OCCn1nnc2ccccc21	ELG1 genotox inconclusive (no result: SMN2 splice up)
COc1ccccc1C(=O)Nc1ccc2c(c1)nc(CCNC(C)=O)n2C	NPC1 promoter act inconclusive, SMN2 splice up inconclusive, Rab9 promoter act inconclusive, ELG1 genotox inconclusive, FLuc modulator 15.1µM
Cc1ccsc1/C=N/NC(=O)Nc1ccccc1	NPC1 promoter act 3.16µM, SMN2 splice up 15.8µM, Rab9 promoter act 1.58µM, ELG1 genotox inconclusive, FLuc modulator 2.69µM
O=C(NCc1ccccc1)c1ccc2c(=O)n(CC3CCCO3)c(=S)[nH]c2c1 (centres undefined)	none
CCCn1nc2cc(C(=O)NCCc3ccc(C)cc3)ccc2c1OCC	none
Cc1ccc([C@@]2(C)CC/C(=N/N=C3\CC[C@](C)(c4ccc(C)c(C)c4)c4cc(C)c(C)cc43)c3cc(C)c(C)cc32)cc1C	none (no result: NPC1 promoter act, Rab9 promoter act, ELG1 genotox, FLuc modulator)
O=C(N/N=C/c1ccsc1)c1ccc2c(c1)OCO2	NPC1 promoter act 3.55µM, Rab9 promoter act 2.82µM, ELG1 genotox inconclusive, FLuc modulator 3.38µM (no result: SMN2 splice up, KinaseGlo FLuc)
CCCCN1CC(c2nc3ccccc3n2CCCCOc2c(C)cccc2C)CC1=O (centres undefined)	none (no result: NPC1 promoter act, SMN2 splice up, Rab9 promoter act, ELG1 genotox, KinaseGlo FLuc)
COC(=O)N1[C@H]2CC[C@@]3(C)CC(=O)C[C@]1(C)C3c1ccccc12	none (no result: NPC1 promoter act, Rab9 promoter act, ELG1 genotox, FLuc modulator)
O=c1c2cc(-c3ccccc3)sc2nc2n1CCC2	NPC1 promoter act 0.5µM, SMN2 splice up 3.2µM, Rab9 promoter act 0.63µM, ELG1 genotox 1.2µM, FLuc modulator 3µM
O=C(N1CCOCC1)N1CCN(c2nc(-c3ccccc3)cs2)CC1	Rab9 promoter act inconclusive, FLuc modulator 21.3µM
CCC(=O)Nc1cccc(-n2nnnc2SCC(=O)c2ccc(C)c(C)c2)c1	FLuc modulator 15µM
Cc1ccc(/C=C/c2onc(C)c2S(=O)(=O)N2CCC(C(=O)N3CC(C)Oc4ccccc43)CC2)cc1 (centres undefined)	none (no result: NPC1 promoter act, SMN2 splice up, Rab9 promoter act, ELG1 genotox, KinaseGlo FLuc)
COC(=O)Cc1ccc(NC(=S)N2CCCC(C)C2)cc1 (centres undefined)	SMN2 splice up inconclusive, Rab9 promoter act inconclusive, ELG1 genotox inconclusive, FLuc modulator 1.5µM
COc1ccc(/C=C2\SC(N3CCCCC3)=NC2=O)cc1OC	ELG1 genotox inconclusive, FLuc modulator 11µM (no result: SMN2 splice up, KinaseGlo FLuc)
COc1cc(/C=C(\C#N)c2nc3ccccc3n2C)cc(OC)c1OC	FLuc modulator 19µM (no result: NPC1 promoter act, Rab9 promoter act, ELG1 genotox, KinaseGlo FLuc)
O=C(O)c1cc(N=Cc2ccccc2O)cc(C(=O)O)c1	none (no result: NPC1 promoter act, Rab9 promoter act, ELG1 genotox, FLuc modulator)
CNC(=O)c1cc2c(ccc3ccccc32)o1	NPC1 promoter act inconclusive, Rab9 promoter act inconclusive, ELG1 genotox inconclusive, FLuc modulator 19µM
COc1ccc(/C=N/NC(=O)c2cc3c(ccc4ccccc43)o2)cc1OC	FLuc modulator 11µM (no result: SMN2 splice up, KinaseGlo FLuc)
O=C(O)c1ccc(NC(=O)c2ccc(COc3ccccc3)o2)cc1	FLuc modulator 19µM (no result: SMN2 splice up, KinaseGlo FLuc)
O=C(CCCc1ccccc1)NC1CC(=O)N(c2ccc(Cl)cc2)C1 (centres undefined)	none (no result: NPC1 promoter act, SMN2 splice up, Rab9 promoter act, ELG1 genotox, KinaseGlo FLuc)
CC1CCN(c2nc3ccc(C(=O)NCc4ccc(Cl)cc4)cc3s2)CC1	FLuc modulator 10.7µM (no result: NPC1 promoter act, Rab9 promoter act, ELG1 genotox, KinaseGlo FLuc)
CCN(CC)S(=O)(=O)c1ccc2c(c1)nc(CN(C)C(=O)Nc1ccc(C)c(F)c1)n2C	none (no result: NPC1 promoter act, SMN2 splice up, Rab9 promoter act, ELG1 genotox, KinaseGlo FLuc)
CC1(C(=O)O)NCCc2cc(O)c(O)cc21 (centres undefined)	none (no result: NPC1 promoter act, Rab9 promoter act, ELG1 genotox, FLuc modulator, KinaseGlo FLuc)
O=C(COc1ccccc1Cl)Nc1nc(-c2cccs2)cs1	FLuc modulator 16.9µM
CCN1CCN(c2nnc(-c3ccccc3)c3ccccc23)CC1	none (no result: SMN2 splice up, KinaseGlo FLuc)
CC(=O)Nc1ccc(-c2cc(C(=O)O)c3ccc(C)cc3n2)cc1	FLuc modulator 16.9µM (no result: SMN2 splice up, KinaseGlo FLuc)
COC(=O)c1ccc(C(=O)OC)c(NC(=O)c2cnn3c(C(F)F)cc(-c4ccccc4)nc23)c1	none (no result: NPC1 promoter act, SMN2 splice up, Rab9 promoter act, ELG1 genotox, KinaseGlo FLuc)
